Screening data deposited in PubChem by National Center for Advancing Translational Sciences (NCATS).
Sm TGR block = blocks Schistosoma mansoni thioredoxin glutathione reductase | Q962Y6 | purified TGR, DTNB reduction, TNB absorbance 405 nm | Potency, µM (doses to about 114 µM), hits mostly inhibitors | 360,000 compounds, 3% hits; active means well fitted inhibition curve with a large enough effect; inconclusive means small, poorly fitted or top-dose-only effect; inactive means no such curve, though single readings can be large or run the other way; further: nearly all actives have a fitted effect of over 60% in size
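TGR 20 nM + NADPH 100 uM (dispensed conc.), cpd preinc 15 min RT; start with NADPH (500 uM addition) then DTNB (15 mM addition). Kinetic TNB absorbance, 405 nm filter. Four-parameter Hill fit across titration.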
CHX counter = affects cycloheximide protein synthesis inhibition readout, counter-screen. cell reporter, cycloheximide protein synthesis inhibition counterscreen. max response, %. 300,000 compounds, 12% hits. AID 2314; in the data active means max response mostly above about 13%, no sharp cut-off; inactive means mostly below about 14%; further: read at 38.3 µM for the half of the compounds with a filed dose
Shiga toxin inh = Shiga toxin inhibition; AID 2315; Vero cells, Shiga toxin protein synthesis inhibition reporter; inhibition, % at 38.7 µM; 290,000 compounds, 9.2% hits; in the data active means inhibition mostly above about 28%, no sharp cut-off; inactive means mostly below about 43%
FMDV inh = foot and mouth disease virus antiviral activity; FMDV antiviral cell-based qHTS; Potency, µM (top dose mostly 57.9 µM), most hits filed as inhibitors; 410,000 compounds, 1.2% hits; AID 1159524; calls by dose curve; tested in HEK293T cells; further: read-out not given here; nearly all actives have a fitted effect of over 45% in size
Each line names hits and unclear results; the compound was inactive in the other large screens. This is a sample that favours compounds with a hit; in the whole collection about 12% have one here.

COc1ccc2cc(C(=O)c3ccccc3)c(=O)oc2c1	CHX counter 45, Shiga toxin inh 94 (no result: FMDV inh)
CCOC(=O)c1c(C)oc2nc(C)nc(Nc3cc(C)cc(C)c3)c12	none (no result: CHX counter, Shiga toxin inh)
CC(C)C[C@H](NC(=O)[C@H](Cc1ccccc1)NC(=O)CNC(=O)[C@H](CCC(=O)O)NC(=O)[C@H](CCCNC(=N)N)NC(=O)[C@H](C)NC(=O)[C@H](C)NC(=O)[C@@H](N)CC(=O)O)C(=O)N[C@@H](CC(=O)O)C(=O)N[C@H](C(=O)N[C@@H](CC(C)C)C(=O)N[C@H](C(=O)N[C@H](C(=O)N[C@@H](CC(C)C)C(=O)N[C@@H](Cc1cnc[nH]1)C(=O)N[C@@H](CCCNC(=N)N)C(=O)N[C@@H](C)C(=O)NCC(=O)N[C@@H](C)C(=O)N[C@@H](CCCNC(=N)N)C(=O)O)C(C)C)C(C)C)[C@@H](C)O	none (no result: Sm TGR block, FMDV inh)
Brc1ccc(COc2cccc3cccnc23)cc1	none (no result: Sm TGR block, CHX counter, Shiga toxin inh)
CC(CN1CCOCC1)OC(=O)c1ccccc1Cl (configuration not stated)	CHX counter 10
CCCc1cc(=O)[nH]c2nnc(SCC(=O)Nc3cccc(C)c3)n12	none (no result: CHX counter, Shiga toxin inh)
Cc1nc(NC(=O)c2cc3c(s2)CCCCC3)sc1C(=O)N(C)C	CHX counter 21, Shiga toxin inh 102
O=C(O)c1ccc(COc2ccc3c4c(c(=O)oc3c2)CCC4)o1	Sm TGR block inconclusive, FMDV inh inconclusive
CC(/C=C/c1ccccc1)=N\NC(=O)c1cc(C)[nH]n1	CHX counter 36
Cc1ccccc1C(=O)Nc1sc2c(c1C(=O)NCc1ccco1)CCC(C(C)(C)C)C2 (configuration not stated)	none (no result: CHX counter, Shiga toxin inh)
CCOc1ccc2nc(N3CCCC(C(=O)Nc4ccc(OC)cc4)C3)sc2c1 (configuration not stated)	none (no result: CHX counter, Shiga toxin inh)
COc1cccc(CNC(=O)c2c(OC)cc(=O)n3c2CCN(C(=O)c2csc(C)n2)CC3)c1	none (no result: Sm TGR block, CHX counter, Shiga toxin inh)
CN(c1ccccc1)S(=O)(=O)c1cccc(NC(=O)c2cc3ccccc3oc2=O)c1	CHX counter 61, Shiga toxin inh 66
CCN(C(=O)c1cc2cc(OC)ccc2oc1=O)c1cccc(C)c1	none
COc1ccccc1-c1coc2cc(OC(=O)N3CCOCC3)ccc2c1=O	CHX counter 48, Shiga toxin inh 101
O=[N+]([O-])c1cccc(-c2nnc(-c3ccccc3F)o2)c1	CHX counter 30, Shiga toxin inh 22
COc1cccc(CN(C(=O)c2cccc(C)c2)C2CCS(=O)(=O)C2)c1 (configuration not stated)	none (no result: CHX counter, Shiga toxin inh)
COc1ccc(NC(=O)Nc2ccc3[nH]ccc3c2)cc1	none (no result: Sm TGR block, CHX counter, Shiga toxin inh)
CC(C)(C)C(=O)/C=C(\N)c1ccccn1	CHX counter 12
Cc1ccccc1CNC(=O)CCSCc1cnn(-c2ccccc2)c1-n1cccc1	none (no result: CHX counter, Shiga toxin inh)
CCCCCCC1(C)NC(c2ccc3c(c2)OCO3)=CC(c2cc(Br)ccc2O)N1 (configuration not stated)	none (no result: Sm TGR block, FMDV inh)
COc1ccc(C2CC(c3ccccc3)=NN2c2ccccc2)c(C(=O)O)c1OC (configuration not stated)	none
CCn1ncc(/C=C/C(=O)c2ccccc2)c1C	CHX counter 45, Shiga toxin inh active
COC(=O)c1ccccc1NC(=O)c1ncoc1-c1ccco1	none (no result: CHX counter, Shiga toxin inh)
O=C(O)C/C(=C\c1ccc(Cl)cc1)c1nc2ccccc2o1	none
c1ccc2c(c1)-c1cccc3cccc-2c13	none (no result: CHX counter, Shiga toxin inh)
CCC(Oc1ccc2c(=O)c(-c3ccccc3OC)coc2c1)C(=O)OCc1ccccc1 (configuration not stated)	FMDV inh 20µM
COc1ccc(CCNC(=O)c2ccc3c(c2)N(Cc2cc(C)ccc2C)C(=O)c2ccccc2S3=O)cc1OC (configuration not stated)	none (no result: CHX counter, Shiga toxin inh)
O=C(Nc1sc2c(c1C(=O)O)CCCCC2)c1cccnc1	none
Nc1[nH]ncc1-c1ccc(Cl)cc1	none
CCOC(=O)C1=C(CN2CCC(C)CC2)NC(=O)NC1c1ccc(F)cc1 (configuration not stated)	none (no result: CHX counter, Shiga toxin inh)
Cn1cc(C(=O)NCCc2ccc(Cl)cc2)c(=O)c2cc(S(=O)(=O)N3CCCCC3)ccc21	none (no result: CHX counter, Shiga toxin inh)
COc1cccc(NC(=O)CNC(=O)[C@@H]2Cc3ccccc3CN2C(=O)OC(C)(C)C)c1	none
O=C(c1cc2ccccc2[nH]1)N1CCOCC1	CHX counter 19.2, Shiga toxin inh active
Brc1ccc(-c2nnc(-c3ccccc3Br)o2)cc1	CHX counter 82, Shiga toxin inh 93
Cc1cc(/C=N/NC(=O)c2ccncc2)c(C)n1-c1cccc(C(F)(F)F)c1	FMDV inh inconclusive
COc1ccc(COC(=O)c2c(C)nn(-c3ccccc3)c2Cl)cc1	CHX counter 22.3, Shiga toxin inh 39.5
CCn1cc(S(=O)(=O)c2ccc(C)cc2C)c(=O)c2cc(F)c(N3CCCC3)cc21	none (no result: CHX counter, Shiga toxin inh)
CN(C)CCN(C(=O)c1cccs1)c1nc2cc3c(cc2s1)OCCO3	CHX counter 51.3
COc1ccc(-c2cc(-c3ccccc3)c(C#N)c(S(C)(=O)=O)n2)cc1	FMDV inh 40µM
COc1cc(/C=C(\C#N)c2nc3ccc(C)cc3[nH]2)cc([N+](=O)[O-])c1O	CHX counter 30, Shiga toxin inh 56 (no result: Sm TGR block)
COc1cccc(/C=N/N2CCOCC2)c1O	CHX counter 24, Shiga toxin inh active
COc1ccc(/C(O)=C/C(=O)C(=O)NNC(=O)C(O)(c2ccccc2)c2ccccc2)cc1	none
CC(C)(C)C(=O)/C=C(N)/C=C/c1ccccc1	CHX counter 28
COc1ccc(C(=O)N/N=C2\CCc3ccccc32)cc1OC	CHX counter 29.6
CCOC(=O)c1ccc(-c2ccc(C3Nc4ccccc4C(=O)N3O)o2)cc1 (configuration not stated)	CHX counter 33.0, Shiga toxin inh 144.8, FMDV inh inconclusive
COc1ccc(C(=O)NN/C(C)=C/C(=O)C(F)(F)C(F)(F)C(F)(F)F)cc1	CHX counter 21.9, Shiga toxin inh 43.7
COc1nc2ccccc2c(=O)n1-c1ccc(Cl)cc1	none
COc1ccc(/C=C(\C#N)c2nc3ccc(C)cc3[nH]2)cc1Oc1ccc(C(F)(F)F)cc1[N+](=O)[O-]	none
CCN(C(=O)Cn1nc(Cc2ccncc2)c2ccccc2c1=O)c1cccc(Cl)c1	none (no result: CHX counter, Shiga toxin inh)
O=C(Oc1ccc(-c2ccccc2)cc1)N1CCCCC1	CHX counter 35, Shiga toxin inh 65
CCOc1ccc(CCNC(=O)C2CCC(CNS(=O)(=O)c3ccc(Cl)cc3)CC2)cc1OCC (configuration not stated)	none (no result: CHX counter, Shiga toxin inh)
Cc1ccc(Cn2c(SCc3ccc(C(=O)O)cc3)nc3cccnc32)cc1	none (no result: CHX counter, Shiga toxin inh)
c1cncc(OC2CCN(Cc3ccc4c(c3)CN(Cc3ccc5c(c3)CCO5)CCO4)CC2)c1	none (no result: Sm TGR block, CHX counter, Shiga toxin inh)
COCCn1c(SCC(=O)Nc2ccc(NC(C)=O)cc2)nc2ccccc2c1=O	none
O=C(CN1CCc2ccccc2C1)c1cccs1	CHX counter 49, Shiga toxin inh 82
O=C(COC(=O)C(c1ccccc1)c1ccccc1)NCc1ccco1	Sm TGR block 39.8µM
CCOC(=O)c1c(C)[nH]c(C(=O)OCCOc2ccccc2C)c1C	CHX counter 45, Shiga toxin inh 61
COc1ccc(N2CC(NC(=O)c3ccc4c(c3)OCO4)CC2=O)cc1 (configuration not stated)	none (no result: CHX counter, Shiga toxin inh)
Cc1ccc(N2CC(NC(=O)CCc3ccccc3)CC2=O)cc1 (configuration not stated)	none (no result: CHX counter, Shiga toxin inh)
COc1ccccc1C(=O)N=c1sc2c(C)ccc(OC)c2n1C	CHX counter 40, Shiga toxin inh 107
COC(=O)N1CCN(c2ccc(C)c(C)c2)CC1	CHX counter 23 (no result: FMDV inh)
O=c1[nH]c(SCc2ccccc2)nc2ccsc12	CHX counter 36
CCCCCCCNC(=O)C1(CC2CC(c3cccc(Br)c3)=NO2)CCNCC1 (configuration not stated)	Sm TGR block 25µM, CHX counter 8.2, Shiga toxin inh 33
Cc1ccc(NC(=O)c2c(C(F)(F)F)nn(C)c2SCc2ccc(Cl)cc2)cc1C	CHX counter 22, Shiga toxin inh 46
